Test results from PubChem BioAssay AID588342 (National Center for Advancing Translational Sciences (NCATS), 2011).
Hit rate of the full screen: of about 360,000 compounds, about 25,000 (6.9%) were called active. Entries that show only a call come without a potency. Not shown: some 9% with an inconclusive outcome. Calls follow the shape of the dose curve; as a rule, active = well fitted inhibition curve with a large enough effect; inconclusive = small, poorly fitted or top-dose-only effect; inactive = flat fitted curve, though single readings scatter. This excerpt belongs to a sample that is enriched for actives.

Target: Luciferin 4-monooxygenase (Photinus pyralis) (UniProt P08659)
Sequence (P08659 whole entry, looked up): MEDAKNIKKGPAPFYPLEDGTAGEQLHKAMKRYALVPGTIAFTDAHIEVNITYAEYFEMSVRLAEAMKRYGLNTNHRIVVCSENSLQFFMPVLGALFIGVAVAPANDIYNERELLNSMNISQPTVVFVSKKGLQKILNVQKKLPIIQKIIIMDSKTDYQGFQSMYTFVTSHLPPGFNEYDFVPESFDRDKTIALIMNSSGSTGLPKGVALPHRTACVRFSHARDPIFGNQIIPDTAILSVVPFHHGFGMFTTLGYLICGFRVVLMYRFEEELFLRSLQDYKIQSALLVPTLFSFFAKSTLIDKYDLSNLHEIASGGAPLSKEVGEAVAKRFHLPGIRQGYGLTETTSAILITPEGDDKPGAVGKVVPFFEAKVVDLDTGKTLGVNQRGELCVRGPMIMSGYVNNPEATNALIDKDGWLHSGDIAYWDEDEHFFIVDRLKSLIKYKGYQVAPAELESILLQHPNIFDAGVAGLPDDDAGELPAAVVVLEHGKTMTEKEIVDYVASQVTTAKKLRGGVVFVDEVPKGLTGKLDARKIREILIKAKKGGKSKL
Assay: qHTS profiling assay for firefly luciferase inhibitor/activator using purifed enzyme and Km concentrations of substrates (counterscreen for miR-21 project); also: nearly all actives have a fitted effect of over 55% in size
Settings: purified FLuc, luminescence inhibition; series mostly up to 57.5 µM
Method in brief: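 Biochemical qHTS of compounds, final roughly 60 µM downward over six points, against 10 nM purified firefly luciferase using Km concentrations of substrates (10 uM D-luciferin, 10 uM ATP) in Tris acetate pH 7.5 buffer; luminescence output.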
Potency is read from the fitted curve at half-maximal effect.

Compound	Potency
Cc1ccc(OC(=O)CSc2nnc(-c3cccs3)o2)cc1	inactive
Cc1ccc(C)c(N2CCN(C(=O)CN3C(=O)COc4ccc(S(=O)(=O)N5CCCCCC5)cc43)CC2)c1	inactive
COc1ccc(OC)c(-c2nc(C(N)=O)c3c(n2)n(-c2ccc4c(c2)OCO4)c(=O)n3C)c1	inactive
O=C(O)CCC(=O)Nc1ccc(OCC2CCCO2)cc1 (configuration not stated)	inactive
COc1ccc(C/C(C)=N/NC(=O)c2ccncc2)cc1	inactive
O=C(NC(=O)c1ccccc1)Nc1ccccc1O	1.9 µM (active)
CSc1ccc(C#N)cc1NC(=O)c1ccc(Cl)cc1	inactive
Cc1ccc(NC(=O)C2CCN(S(=O)(=O)c3cc(-c4noc(C)n4)ccc3C)CC2)c(C)c1	inactive
CCOC(=O)c1c(C)[nH]c(C)c1S(=O)(=O)NCC(=O)NCc1cccc(C)c1	inactive
CCc1nnc(NC(=O)c2nc3nccc(C)n3n2)s1	inactive
COc1cccc(C(=O)Nc2cc3c(cc2Br)OCCCO3)c1	4.78 µM (active)
CCNc1nc(SCCOc2ccccc2)nc(N(C)C)n1	inactive
O=C(NCc1ccccc1CN1CCCC1)c1cccc(S(=O)(=O)Nc2ccc(F)cc2)c1	inactive
CCOC(=O)CSc1nnc(CNc2nc(-c3ccccc3)cs2)n1C	inactive
Cn1ccnc1SCC(=O)Nc1ccc2c(c1)OCCO2	23.9 µM (active)
CCOc1cc(/C=C2\SC(N3CCCCC3)=NC2=O)ccc1O	10.7 µM (active)
Cc1n[nH]c(=O)n1-c1ccc(C(C)C)cc1	inactive
Cc1ccc(CN2CCC(CNC(=O)c3cnn(-c4ccccc4Cl)c3C3CCN(C(=O)OC(C)(C)C)CC3)CC2)cc1	inactive
O=C(NCc1ccco1)C1CCCN1S(=O)(=O)c1ccccc1C(F)(F)F (configuration not stated)	inactive
COC(=O)[C@]1(C)N[C@H](c2ccc(-c3ccc(Cl)c(Cl)c3)cc2)[C@@H]2C(=O)N(C)C(=O)[C@@H]21	15.1 µM (active)
COC(=O)CSc1nc2ccccc2c(=O)n1Cc1ccccc1	inactive
CC1CCCN(Cc2c(O)ccc3c(=O)c(Oc4ccc(C(C)(C)C)cc4)c(C(F)(F)F)oc23)C1 (configuration not stated)	inactive
N#C/C(=C\c1cccc(F)c1)c1nc(-c2cc3c(ccc4ccccc43)oc2=O)cs1	inactive

Compound	Potency
COc1cccc(OC)c1C(=O)Nc1ccc2c(c1)n(C)c(=O)n2C	inactive
CC(=O)c1sc(N)nc1C	inactive
CC(=O)c1ccc2c(c1)c1ccccc1n2CC(C)C	inactive
CCOC(=O)c1c(NC(=O)/C(C#N)=C/c2ccccc2)sc2c1CCC2	inactive
COC(=O)C1(C)NC(c2ccc(F)cc2)C2C(=O)N(c3ccccc3)C(=O)C21 (configuration not stated)	inactive
CCOc1ccc(Nc2c(S(=O)(=O)c3ccccc3)cnc3ccccc23)cc1	inactive
Cc1nc(Cl)c(C#N)c2c1CCCC2	inactive
Cc1ccc2c(c1)N(C(=O)CCC(=O)N1CCc3ccccc3C1)CCO2	inactive
Cc1cccc(-n2cc(CN3CCN(C(=O)c4ncn[nH]4)CC3)c(-c3cccc(F)c3)n2)c1	13.5 µM (active)
CC(C)(C)OC(=O)N1CCC(c2c(C(=O)Nc3ccc4c(c3)OCO4)cnn2-c2ccccc2)CC1	inactive
C/C(=N\Nc1ncc(Cl)cc1Cl)c1ccc(S(=O)(=O)NCc2ccco2)cc1	16.9 µM (active)
Cc1nc2ccccc2c(=O)n1NC(=O)c1ccccc1	inactive
O=C(NCc1cccs1)c1ccc2c(c1)ncn2C1CCCC1	19 µM (active)
Clc1ccc(CSc2nnc(/C=C/c3ccccc3)o2)c(Cl)c1	inactive
C/C(=N\NC(N)=S)c1cccnc1	inactive
CCCc1cc(=O)n2[nH]c(C)c(-c3ccc(Cl)cc3)c2n1	inactive
COc1ccc(C(=S)Nc2ccccc2)cc1	13.5 µM (active)
C/C(=N\OCC(=O)O)c1ccc(Cl)cc1	inactive
COc1ccc(C)cc1NC(=O)CCc1c(C)nn(-c2ccc(N3CCOCC3)nn2)c1C	inactive
COc1ccc(CNC(=O)CC2Oc3ccc(C)cc3NC2=O)cc1 (configuration not stated)	inactive
CCOC(=O)c1ccc(NC(=O)C2CC(=O)N(c3ccc4c(c3)OCCO4)C2)cc1 (configuration not stated)	inactive
COc1ccc(NC(=O)c2ccco2)cc1NC(=O)c1ccc(C#N)cc1F	inactive
Cc1ccccc1NC(=O)Cc1nc(COC(=O)c2cccnc2Cl)cs1	inactive

Compound	Potency
Cc1nc(-c2ccccc2)sc1-c1nc(-c2ccccc2)ncc1S(=O)(=O)c1ccccc1	inactive
COc1ccc(-c2cn3ccc(C)cc3n2)cc1	0.19 µM (active)
O=C(NCCc1csc(-c2ccc(C(F)(F)F)cc2)n1)C(=O)Nc1ccc(F)c(Cl)c1	inactive
CC(=O)Nc1ccc(NC(=O)CCCNC(=O)c2ccc(Cl)cc2)cc1	inactive
Cc1cc2ccccc2n1CCC(=O)O	inactive
CC(=O)OCCN(CCCn1c(-c2ccncc2)nc2ccccc21)c1nc(-c2ccc(C)cc2)cs1	inactive
COc1ccc(CCNC(=O)c2ccc3c(c2)sc2nc(-c4ccc(C)cc4)cn23)cc1OC	inactive
COC(=O)c1ccc(OC)c(Cn2c(=O)n(Cc3ccccc3)c(=O)c3c2c2cc(OC)ccc2n3C)c1	inactive
CCOC(=O)c1cn[nH]c1NC(=S)Nc1ccccc1	2.13 µM (active)
COc1c(Cl)cc(Cl)cc1C(=O)Nc1cccc2cccnc12	inactive
Cc1nnc(N/N=C/c2ccccn2)[nH]c1=O	inactive
O=C(O)c1cc(S(=O)(=O)Nc2ccc3cn[nH]c3c2)ccc1Br	inactive
CN1CCN(c2oc(-c3ccc(COc4ccc(Cl)cc4)o3)nc2C#N)CC1	inactive
COc1ccc(NC(=O)Cn2c(=O)n(CCC(C)C)c(=O)c3cccnc32)cc1Cl	inactive
Cc1ccc(Oc2c(C(F)(F)F)oc3c(CN4CCCCC4)c(O)ccc3c2=O)cc1	inactive
COc1cc2ccccc2cc1C(=O)Nc1ccc(NC(=O)c2cccs2)cc1	inactive
CCC(=O)Nc1ccccc1-c1nc2ccccc2n(CC(=O)Nc2ccc(C)c(C)c2)c1=O	inactive
COC(=O)c1c(NC(=O)c2cc(=O)c3c(C)cc(C)cc3o2)sc2c1CCCC2	inactive
Cc1cc(OCC(=O)Nc2ncn[nH]2)c(C)c(C)c1Br	inactive
CC(=O)Nc1ccc(NC(=O)COC(=O)c2ccccc2C(=O)c2ccccc2)cc1	inactive
COC(=O)c1ccc(NC(=O)c2ccccc2NS(=O)(=O)c2ccccc2)cc1	16.9 µM (active)
